Measurements from PubChem BioAssay (NCATS).
Results filed as inconclusive are left out. A number with no mark means an inactive call. Activity calls are given as the source filed them. The call rests on the fitted dose curve; in most records, active means well fitted cell-killing curve with a large enough effect; inconclusive means small, poorly fitted or top-dose-only effect, or effect the other way; inactive means no such curve, though single readings can be large or run the other way.

Assay: Quantitative High-Throughput drug screen in 47 multiple myeloma cell lines against the NCATS MIPE library collection: KMS11_JCRBsus cell viability assay (AID 1919873); further: nearly all actives have a fitted effect of over 50% in size
Settings: KMS11 myeloma viability, CellTiter-Glo ATP luminescence, 48 h; series mostly up to 45.8 µM; viability (% of control): at the top concentration
Text: PI: Beverly A. Mock Ph.D.
Laboratory of Cancer Biology and Genetics,
Center for Cancer Research, National Cancer Institute,
National Institute of Health, Bethesda, Maryland
Drug resistance and disease progression are common in multiple myeloma (MM) patients, underscoring the need for new therapeutic combinations. […] We hypothesized that effective combinations would reduce MYC expression and enhance p16 activity. […] These preclinical data identify potentially useful drug combinations for evaluation in drug-resistant MM and reveal potential mechanisms of combined drug sensitivity.
Described herein is the primary MIPE qHTS used to cherrypick compounds. Validated compounds were then further tested for potential synergistic activiy.
[1] Peat TJ, Gaikwad SM, Dubois W, Gyabaah-Kessie N, Zhang S, Gorjifard S, Phyo Z, Andres M, Hughitt VK, Simpson RM, Miller MA, Girvin AT, Taylor A, Williams D, D'Antonio N, Zhang Y, Rajagopalan A, Flietner E, Wilson K, Zhang X, Shinn P, Klumpp-Thomas C, McKnight C, Itkin Z, Chen L, Kazandijian D, Zhang J, Michalowski AM, Simmons JK, Keats J, Thomas CJ, Mock BA. Drug combinations identified by high-throughput screening promote cell cycle transition and upregulate Smad pathways in myeloma. Cancer Lett. 2023 Aug 1;568:216284. doi: 10.1016/j.canlet.2023.216284. Epub 2023 Jun 24. PMID: 37356470; PMCID: PMC10408729.
SEQUENCE No. (e.g., 1, 2, 3, etc.); […] (e.g., Cells, Incubation, Reagent, etc.); VALUE and DESCRIPTION.
1; Cells; 5 uL; white, solid bottom 1536-well Greiner assay plate.
2; Compounds; 23 nL; Kalypsis pin tool (Wako USA) equipped with a 1536-well pin head to transfer to the assay plates.
3; Incubation; 48 hours; 37C incubation.
4; Reagent;5uL; CellTiter Glo (Promega).
5; Detector; 425V; Luminescence; Viewlux PerkinElmer.
NOTES (numbers refer to Sequence numbers above)
1. The cell-based screening methods employed in this study were like those previously published. Briefly, the corresponding myeloma cell lines were screened in 1,536-well plates with 500 cells, 5-uL per well for inhibition of cell viability (assessed by measuring ATP levels with CellTiterGlo).
2. NCATS MIPE 4.0 library of approved and investigational drugs were added using the Kalypsis pin tool. Wells treated with DMSO only for 100% viability and media only for 0% viability were used as controls.
3. The assay plates were covered and incubated for 48 hours in a 37C, 5% CO2 incubator with controlled humidity.
4. After 48 hours, CellTilter-GloTM luminescent substrate mix (Promega) reagent was added to the assay plate and plates we incubated for 5 min at room temperature.
5. Signal was measured as median relative luminescence units on a ViewLux (PerkinElmer) multiplate reader.
[1] Heske CM, Davis MI, Baumgart JT, Wilson K, Gormally MV, Chen L, Zhang X, Ceribelli M, Duveau DY, Guha R, Ferrer M, Arnaldez FI, Ji J, Tran HL, Zhang Y, Mendoza A, Helman LJ, Thomas CJ. Matrix Screen Identifies Synergistic Combination of PARP Inhibitors and Nicotinamide Phosphoribosyltransferase (NAMPT) Inhibitors in Ewing Sarcoma. Clin Cancer Res. 2017 Dec 1;23(23):7301-7311. doi: 10.1158/1078-0432.CCR-17-1121. Epub 2017 Sep 12. PMID: 28899971; PMCID: PMC6636827.
Potency means the concentration at half of the fitted maximal effect.

Compound | viability (% of control) [%] | Potency
CCn1cc(C(=O)O)c(=O)c2cc(F)c(N3CCNCC3)cc21 | 113 | –
O=NN(CCCl)C(=O)NC1CCCCC1 | 101 | –
OCc1ccc(-c2nn(Cc3ccccc3)c3ccccc23)o1 | 94.5 | –
Cc1ccc(S(=O)(=O)N[C@@H](Cc2ccccc2)C(=O)CCl)cc1 | – | 9.35 µM (active)
CN(C)c1ccc(C(=C2C=CC(=[N+](C)C)C=C2)c2ccc(N(C)C)cc2)cc1 | – | 0.0264 µM (active)
O[C@@H](CNC[C@H](O)[C@H]1CCc2cc(F)ccc2O1)[C@@H]1CCc2cc(F)ccc2O1 | – | 7.43 µM (active)
CC1=NN(c2ccccc2)C(=O)C1 | 107 | –
COc1ncnc(NS(=O)(=O)c2ccc(N)cc2)c1OC | 109 | –
CC(C)(C)C(=O)OCOP(=O)(COCCn1cnc2c(N)ncnc21)OCOC(=O)C(C)(C)C | – | 23.5 µM (active)
COc1cc([C@@H]2c3cc4c(cc3[C@H](O)[C@H]3COC(=O)[C@H]23)OCO4)cc(OC)c1OC | 3.19 | –
CNC1CCCN(c2c(F)cc3c(=O)c(C(=O)O)cn(C4CC4)c3c2OC)C1 (stereo not given) | – | 9.35 µM (active)
CC(C)OC(=O)OCOP(=O)(CO[C@H](C)Cn1cnc2c(N)ncnc21)OCOC(=O)OC(C)C | 112 | –
O=S(=O)(c1cccc2cnccc12)N1CCCNCC1 | 85.4 | –
CCOC(=O)[C@H](CCc1ccccc1)N[C@H]1CS[C@H](c2cccs2)CN(CC(=O)O)C1=O | – | 1.66 µM (active)
Cc1nnc(NS(=O)(=O)c2ccc(N)cc2)s1 | – | 9.35 µM (active)
COc1c(N2CCNC(C)C2)c(F)cc2c(=O)c(C(=O)O)cn(C3CC3)c12 (stereo not given) | 104 | –
CCCc1nc(C)c2c(=O)[nH]c(-c3cc(S(=O)(=O)N4CCN(CC)CC4)ccc3OCC)nn12 | – | 2.96 µM (active)
CC1(C)[C@H](C(=O)O)N2C(=O)C[C@H]2S1(=O)=O | 107 | –
Cc1onc(-c2ccccc2Cl)c1C(=O)N[C@@H]1C(=O)N2[C@@H]1SC(C)(C)[C@@H]2C(=O)O | 108 | –
O=c1oc2c(O)c(O)cc3c(=O)oc4c(O)c(O)cc1c4c23 | 119 | –

Compound | viability (% of control) [%] | Potency
NNC(=O)c1ccncc1 | 124 | –
Nc1nc(F)nc2c1ncn2[C@@H]1O[C@H](CO)[C@@H](O)[C@@H]1O | – | 0.296 µM (active)
COC(=O)Nc1nc2ccc(Sc3ccccc3)cc2[nH]1 | – | 0.935 µM (active)
COc1cc2nc(N3CCCN(C)CC3)nc(NC3CCN(Cc4ccccc4)CC3)c2cc1OC | – | 4.69 µM (active)
OC(Cn1cncn1)(Cn1cncn1)c1ccc(F)cc1F | 109 | –
COC(=O)Nc1nc2ccc(C(=O)c3ccccc3)cc2[nH]1 | – | 0.332 µM (active)
S=P(N1CC1)(N1CC1)N1CC1 | 91 | –
CC1=CC(=O)c2ccccc2C1=O | – | 18.7 µM (active)
COc1nc(N)nc2c1ncn2[C@@H]1O[C@H](CO)[C@@H](O)[C@@H]1O | 100 | –
CN(Cc1cc(Br)cc(Br)c1N)C1CCCCC1 | 88.4 | –
C[C@@H](NCCCc1cccc(C(F)(F)F)c1)c1cccc2ccccc12 | 105 | –
O=C(N[C@H](CO)[C@H](O)c1ccc([N+](=O)[O-])cc1)C(Cl)Cl | 103 | –
CCCN[C@H]1CCc2nc(N)sc2C1 | 89.1 | –
CCN[C@H]1C[C@H](C)S(=O)(=O)c2sc(S(N)(=O)=O)cc21 | 106 | –
COc1ccc2c(c1)c(CC(=O)OCC(=O)O)c(C)n2C(=O)c1ccc(Cl)cc1 | 107 | –
CCOC(=O)[C@H](CCc1ccccc1)N[C@H]1CCc2ccccc2N(CC(=O)O)C1=O | – | 8.33 µM (active)
Cn1nnc2c(C(N)=O)ncn2c1=O | 103 | –
CC(C)C[C@H](NC(=O)[C@H](CCc1ccccc1)NC(=O)CN1CCOCC1)C(=O)N[C@@H](Cc1ccccc1)C(=O)N[C@@H](CC(C)C)C(=O)[C@@]1(C)CO1 | – | 0.0053 µM (active)
CC(C)OC(=O)C(C(=O)OC(C)C)=C1SC=CS1 | 94.8 | –
CC(C)(Sc1cc(C(C)(C)C)c(O)c(C(C)(C)C)c1)Sc1cc(C(C)(C)C)c(O)c(C(C)(C)C)c1 | 101 | –
